Test [1] can be described thus: small molecules captured by biotinylated probe aFSTL3 – biochemical, small-molecule microarray, fluorescence 635/667, stem cell growth factor project, primary screen (AID 1064).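 Note: measures binding of the biotinylated anti-FSTL3 antibody to printed compounds.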 The following applies: higher = more signal.
Test [2] in a line: binders from COS7 lysate, DM2A8 probe, primary screen, torsin A project, cell lysate, small-molecule microarray, fluorescence 635/667 (AID 1065). The following applies: higher = more signal, COS7 lysate expressing mutant human TOR1A.
The nature of test [3]: small molecules captured by biotinylated probe aFGF2 – biochemical, small-molecule microarray, fluorescence 635/667, stem cell growth factor project, primary screen (AID 1067).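 Note: measures binding of biotinylated aFGF2 protein to printed compounds on slides; z-score merges feature fluorescence and signal-to-noise across triplicate slides.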 The following applies: higher = more signal.
Test [4] can be described thus: small molecules captured by biotinylated probe aFGF10 – biochemical, small-molecule microarray, fluorescence 635/667, stem cell growth factor project, primary screen (AID 1071).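 Note: score merges 667 nm spot intensity and signal to noise from triplicate slides.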 The following applies: higher = more signal.
Test [5] deals with Neurogenic locus notch homolog protein 2 (Homo sapiens) (UniProt Q04721). The test can be described thus: small molecules binding Notch2 protein – biochemical, small-molecule microarray, 635 nm fluorescence, stem cell growth factors, primary screen (AID 1073). The following applies: higher = more signal.
Neurogenic locus notch homolog protein 2 (Homo sapiens), sequence (Q04721 whole entry, looked up, canonical isoform): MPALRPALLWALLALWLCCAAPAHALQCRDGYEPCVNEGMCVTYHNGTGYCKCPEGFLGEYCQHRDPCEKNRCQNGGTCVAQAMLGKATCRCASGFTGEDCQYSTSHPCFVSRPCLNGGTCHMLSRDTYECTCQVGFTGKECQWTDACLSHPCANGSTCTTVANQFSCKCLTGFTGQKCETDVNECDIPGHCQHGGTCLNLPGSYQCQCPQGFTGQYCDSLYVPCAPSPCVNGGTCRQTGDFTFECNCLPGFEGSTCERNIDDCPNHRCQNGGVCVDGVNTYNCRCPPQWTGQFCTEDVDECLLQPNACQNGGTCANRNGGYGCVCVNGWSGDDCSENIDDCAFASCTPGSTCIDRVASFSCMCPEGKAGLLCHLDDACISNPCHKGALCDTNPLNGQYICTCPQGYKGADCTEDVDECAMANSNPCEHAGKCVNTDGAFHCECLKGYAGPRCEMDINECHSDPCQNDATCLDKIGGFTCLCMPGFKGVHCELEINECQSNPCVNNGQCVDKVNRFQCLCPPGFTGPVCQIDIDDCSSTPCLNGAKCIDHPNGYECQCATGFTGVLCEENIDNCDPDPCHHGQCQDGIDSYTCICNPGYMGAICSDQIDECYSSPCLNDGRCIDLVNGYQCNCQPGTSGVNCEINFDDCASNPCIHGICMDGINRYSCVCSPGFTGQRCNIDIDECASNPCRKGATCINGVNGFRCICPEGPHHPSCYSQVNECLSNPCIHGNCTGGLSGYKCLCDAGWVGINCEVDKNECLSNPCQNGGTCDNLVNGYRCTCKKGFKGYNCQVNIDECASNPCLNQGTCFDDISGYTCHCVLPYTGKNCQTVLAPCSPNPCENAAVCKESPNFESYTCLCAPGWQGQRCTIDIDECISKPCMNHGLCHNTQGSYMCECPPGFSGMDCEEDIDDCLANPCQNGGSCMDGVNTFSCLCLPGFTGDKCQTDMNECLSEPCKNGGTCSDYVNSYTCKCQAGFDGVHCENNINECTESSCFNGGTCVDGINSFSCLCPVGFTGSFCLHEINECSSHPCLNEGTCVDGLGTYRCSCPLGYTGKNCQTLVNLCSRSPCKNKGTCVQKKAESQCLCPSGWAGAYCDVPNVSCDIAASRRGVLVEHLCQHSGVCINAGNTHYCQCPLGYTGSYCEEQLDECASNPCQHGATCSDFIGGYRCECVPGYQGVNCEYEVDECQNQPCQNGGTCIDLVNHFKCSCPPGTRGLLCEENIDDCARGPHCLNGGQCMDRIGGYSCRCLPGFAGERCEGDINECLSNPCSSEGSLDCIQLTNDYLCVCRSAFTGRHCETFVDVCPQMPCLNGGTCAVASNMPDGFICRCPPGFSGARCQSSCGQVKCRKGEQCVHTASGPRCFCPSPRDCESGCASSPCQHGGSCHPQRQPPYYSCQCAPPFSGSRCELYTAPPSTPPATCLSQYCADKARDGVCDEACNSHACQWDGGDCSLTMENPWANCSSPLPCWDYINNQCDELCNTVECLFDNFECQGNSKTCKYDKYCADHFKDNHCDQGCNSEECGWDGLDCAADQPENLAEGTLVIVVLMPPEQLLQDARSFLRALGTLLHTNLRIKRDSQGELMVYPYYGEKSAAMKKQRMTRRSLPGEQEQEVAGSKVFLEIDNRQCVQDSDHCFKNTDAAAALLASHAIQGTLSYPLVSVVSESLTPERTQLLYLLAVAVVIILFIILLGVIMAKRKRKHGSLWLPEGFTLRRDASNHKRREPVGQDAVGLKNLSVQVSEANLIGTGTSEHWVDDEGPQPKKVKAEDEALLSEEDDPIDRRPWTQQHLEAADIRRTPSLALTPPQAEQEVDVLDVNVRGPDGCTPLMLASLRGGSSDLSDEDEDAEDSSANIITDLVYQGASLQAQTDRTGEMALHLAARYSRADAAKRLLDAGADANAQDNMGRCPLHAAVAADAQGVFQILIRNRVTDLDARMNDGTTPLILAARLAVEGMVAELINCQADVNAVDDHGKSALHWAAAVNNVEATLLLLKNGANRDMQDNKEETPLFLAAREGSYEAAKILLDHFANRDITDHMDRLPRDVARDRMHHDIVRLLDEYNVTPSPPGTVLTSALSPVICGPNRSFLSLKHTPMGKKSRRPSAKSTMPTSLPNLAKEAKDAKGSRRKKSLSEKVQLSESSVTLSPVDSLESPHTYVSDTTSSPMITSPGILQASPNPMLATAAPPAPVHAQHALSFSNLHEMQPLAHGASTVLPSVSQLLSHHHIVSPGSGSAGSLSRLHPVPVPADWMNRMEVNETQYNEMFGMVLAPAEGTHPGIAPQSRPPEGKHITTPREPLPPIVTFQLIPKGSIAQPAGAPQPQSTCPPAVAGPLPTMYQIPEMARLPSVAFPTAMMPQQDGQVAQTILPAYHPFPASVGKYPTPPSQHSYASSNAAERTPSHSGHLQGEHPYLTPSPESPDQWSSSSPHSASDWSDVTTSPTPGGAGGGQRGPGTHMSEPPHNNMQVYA
Test [6] deals with Pro-neuregulin-1, membrane-bound isoform (Homo sapiens) (UniProt Q02297). The test can be described thus: small molecules binding neuregulin-1 protein – biochemical, small-molecule microarray, fluorescence 635/667, psychiatric disease protein project, primary screen (AID 1075).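 Note: score combines 667 nm spot fluorescence with signal to noise.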 The note with it: NRG1 binding, 635 nm fluorescence, higher = more signal.
Pro-neuregulin-1, membrane-bound isoform (Homo sapiens), sequence (Q02297 whole entry, looked up, the tested form may be a part, canonical isoform): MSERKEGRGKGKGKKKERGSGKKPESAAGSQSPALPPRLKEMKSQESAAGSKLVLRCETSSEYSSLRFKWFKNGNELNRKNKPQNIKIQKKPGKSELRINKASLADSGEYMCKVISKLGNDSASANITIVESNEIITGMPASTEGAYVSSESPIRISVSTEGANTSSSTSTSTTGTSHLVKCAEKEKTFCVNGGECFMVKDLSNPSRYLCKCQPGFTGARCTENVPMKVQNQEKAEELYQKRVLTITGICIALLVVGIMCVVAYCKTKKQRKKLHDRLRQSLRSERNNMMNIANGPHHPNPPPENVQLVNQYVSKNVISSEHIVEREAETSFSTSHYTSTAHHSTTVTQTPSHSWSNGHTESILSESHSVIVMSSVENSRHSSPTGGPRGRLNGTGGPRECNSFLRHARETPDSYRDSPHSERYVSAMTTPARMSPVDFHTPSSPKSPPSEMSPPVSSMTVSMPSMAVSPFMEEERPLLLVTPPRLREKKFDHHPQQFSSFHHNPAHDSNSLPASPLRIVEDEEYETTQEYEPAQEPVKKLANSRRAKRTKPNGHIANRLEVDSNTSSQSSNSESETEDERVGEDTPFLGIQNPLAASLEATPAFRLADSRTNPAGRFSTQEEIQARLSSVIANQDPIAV
The subject of test [7] is Neuregulin-1 EGF-like domain. The test can be described thus: small molecules binding NRG1 EGF domain – biochemical, small-molecule microarray, 635 nm fluorescence, primary screen (AID 1081).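 Note: binding of the protein to compounds printed on small-molecule microarray slides.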 The note with it: higher = more signal.
Test [8] is described as follows: FRG1 expression reporter modulators in myotubes – cell-based, C2C12 myotubes, firefly/Renilla luciferase, luminescence, FRG1 inhibition for FSHD, primary screen (AID 1084). The following applies: FRG1 promoter luciferase, higher = more signal, called active from +8 up or from −8 down.
Test [9] in a line: small molecules captured by biotinylated probe aFST – biochemical, small-molecule microarray, fluorescence 635/667, stem cell growth factor project, primary screen (AID 1086).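 Note: score merges 667 nm fluorescence with signal-to-noise of each printed compound spot.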 The note with it: higher = more signal.
Test [10] in a line: binders of probe aHhip on microarray, primary screen, stem cell growth factor project, biochemical, small-molecule microarray, fluorescence 635/667 (AID 1087).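 Note: score merges spot fluorescence at 667nm with spot signal to noise ratio.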 The following applies: higher = more signal.
Test [11] has as its system PRMT1 (protein arginine N-methyltransferase 1). Description: small molecules binding arginine methyltransferase PRMT1 – biochemical, small-molecule microarray, 635 nm fluorescence, primary screen (AID 1088).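 Note: binding of Prmt1 protein to compounds spotted on small-molecule microarray slides.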 The note with it: higher = more signal.
Test [12] in a line: growth effects on S. cerevisiae YJM789 – YJM789 clinical isolate, OD600, 24 h, basal, primary screen (AID 1089).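 Note: growth of clinical yeast isolate S. cerevisiae YJM 789 seeded 1000 cells per well; test concentration not given here.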 The following applies: higher = more signal, called active from +8 up or from −8 down.
Test [13] is described as follows: S. pombe growth modifiers, basal conditions – strain 972, OD600, 24 h, no modulator, primary screen (AID 1090).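 Note: basal condition with compound alone and no growth modifier present; test concentration not given here.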 The note with it: S. pombe 972 growth, higher = more signal, called active from +8 up or from −8 down.
A short description of test [14]: budding yeast growth modifiers under rapamycin – strain BY4716, OD600, 96 h, primary screen (AID 1091). Note: test concentration not given here. The following applies: S. cerevisiae BY4716 + rapamycin, higher = more signal, called active from +8 up or from −8 down.
Test [15] concerns the target Torsin-1A-interacting protein 2 (Homo sapiens) (UniProt Q8NFQ8). The test can be described thus: small molecules binding lysate-expressed LULL1 – cell lysate, human LULL1 lysate, 635/667 nm fluorescence, primary screen (AID 1092).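 Note: probe is lysate of COS7 cells overexpressing human LULL1; score merges per-feature 667 nm fluorescence with signal-to-noise.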 The note with it: small-molecule microarray, hLULL1 lysate binding, 635 nm fluorescence; higher = more signal.
Test [16] is described as follows: optical density change of DRC41 E. coli – strain DRC41, OD650, 24 h, E. coli filamentation project, primary screen (AID 1093).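 Note: MC1000 strain lacking acrAB efflux and sulA so SOS filamentation is blocked; test concentration not given here.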 The note with it: E. coli DRC41 growth, higher = more signal, called active from +8 up or from −8 down.
Test [17] in a line: probe aLefty2 binding to arrayed compounds – biochemical, biotinylated probe, 635/667 nm fluorescence, primary screen (AID 1094).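 Note: score merges spot fluorescence near 667 nm with spot signal-to-noise ratio.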 The following applies: small-molecule microarray, higher = more signal.
In test [18] the test system is Noggin (protein binding on small-molecule microarray). Description: small molecules binding Noggin protein – biochemical, 635/667 nm fluorescence, primary screen (AID 1095).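 Note: score merges 667 nm feature fluorescence with signal to noise over triplicate slides.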 The following applies: 635 nm fluorescence, higher = more signal.
Test [19] deals with Neurogenic locus notch homolog protein 3 (Homo sapiens) (UniProt Q9UM47). Description: small molecules binding NOTCH3 protein – biochemical, 635/667 nm fluorescence, primary screen (AID 1096). The following applies: small-molecule microarray, 635 nm fluorescence, higher = more signal.
The nature of test [20]: probe aEGFR binding to arrayed compounds – biochemical, biotinylated probe, 635/667 nm fluorescence, primary screen (AID 1097).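 Note: probe is a biotinylated anti-EGFR antibody binding compounds printed on slides; score combines fluorescence near 667 nm and signal to noise of each spot.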 The note with it: small-molecule microarray, higher = more signal.

Nine molecules from PubChem BioAssay can be followed below.

Calls of active or inactive are those of the source.

Torsin-1A-interacting protein 2 (Homo sapiens), sequence (Q8NFQ8 whole entry, looked up): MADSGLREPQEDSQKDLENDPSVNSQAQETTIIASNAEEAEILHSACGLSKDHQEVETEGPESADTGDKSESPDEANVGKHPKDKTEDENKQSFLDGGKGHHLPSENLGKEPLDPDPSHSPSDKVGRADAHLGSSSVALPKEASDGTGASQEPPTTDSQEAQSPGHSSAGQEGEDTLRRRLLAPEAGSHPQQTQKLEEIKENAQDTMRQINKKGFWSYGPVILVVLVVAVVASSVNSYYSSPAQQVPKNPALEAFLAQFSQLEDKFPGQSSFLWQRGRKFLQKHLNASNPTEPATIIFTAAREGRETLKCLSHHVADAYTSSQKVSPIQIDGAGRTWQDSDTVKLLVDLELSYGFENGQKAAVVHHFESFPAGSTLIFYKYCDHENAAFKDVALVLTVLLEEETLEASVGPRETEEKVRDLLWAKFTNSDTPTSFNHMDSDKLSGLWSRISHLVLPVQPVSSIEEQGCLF

Regarding `C=C(CC1([C@@H](NP(=O)(c2ccccc2)c2ccccc2)[C@H]2C[C@@H]2CCCC)CC1)c1cccc(OC)c1`, the composite z-score was 0.511 in [1]; -0.411 in test [2]; 0.112 in test [3]; 0.343 in test [4]; 1.47 in test [5]; 0.0917 in test [6]. Further, the composite z-score in test [7] is 0.737; in test [9], 1.66; in test [10] it was 0.579; in [11], -0.155; in test [15] it was 1.66; in test [17], 0.179. For the same molecule, the figures for the composite z-score in [18], in [19] and in test [20] were -0.239, 0.36 and -0.0563, respectively. The z-score in test [8] is 1.5 (inactive); in test [12], 0.557 (inactive); in test [13], 0.832 (inactive); in [14], 1.82 (inactive); in test [16] it was -0.768 (inactive).
Regarding `CO[C@H]1O[C@H](CO)[C@@H](OC(=O)Nc2cccc(F)c2)[C@H](OC(=O)Nc2ccc3c(c2)OCO3)[C@@H]1OC(=O)Nc1ccc2c(c1)OCO2`, the composite z-score in test [1] is -0.0407; in test [2], 0.786; in [3], 0.112; in test [4] it was 0.959; in [5], 1.46; in test [6], 1.25. In addition, the composite z-score in test [7] turned out to be 1.27; in test [9], 0.986; in test [10], 0.21; in [11], 1.53; in [15] it was 3.48; in test [17], 0.126. In addition, the composite z-score is 0.691 in [18], 1.08 in test [19] and -0.039 in [20]. For the same molecule, the z-score in test [8] was 4 (inactive); in test [12] it was 1.79 (inactive); in test [13], 1.24 (inactive); in test [14], 7.48 (inactive); in test [16], -0.0741 (inactive).
For `O=C/C=C/c1ccc(-c2ccccc2)cc1`, the composite z-score is 0.4 in test [1]; -0.0761 in test [2]; -0.0785 in test [3]; 0.182 in [4]; -0.327 in test [5]; -0.727 in [6]. Besides, the composite z-score is -0.836 in test [7]; -0.0543 in [9]; 0.21 in test [10]; -0.645 in test [11]; -0.7 in test [15]; -0.103 in test [17]. Besides, the composite z-score in [18] was -0.339; in test [19], -0.586; in test [20], -0.15. In addition, the z-score was 2.7 (inactive) in test [8]; -25.4 (active) in [12]; -19.9 (active) in [13]; -5.08 (inactive) in [14]; -0.168 (inactive) in [16].
In the case of `COc1ccc(-c2cc3c(c(CCc4ccccc4)n2)[Si](C(C)C)(C(C)C)O[C@H]3c2ccccc2)cn1`, the composite z-score in [1] was -0.605; in [2], -0.678; in test [3], -0.0754; in test [4], 0.0306; in test [5] it was 0.135; in [6], 0.371. Moreover, the composite z-score is -0.598 in test [7]; 0.16 in test [9]; -0.164 in test [10]; 0.469 in [11]; -0.0354 in test [15]; -0.213 in test [17]. The composite z-score in test [18] was 0.75; in test [19], 0.439; in test [20] it was -0.0749. Moreover, the z-score in test [8] was 0.0071 (inactive); in [12], 0.646 (inactive); in test [13] it was -0.0525 (inactive); in test [14] it was 1.23 (inactive); in test [16] it was -1.12 (inactive).
Consider `CCCC=C(CCC)[C@@H](NC(=O)c1ccc(C(=O)OC)cc1)c1ccc(C(=O)OC)cc1`, for which the composite z-score in test [1] is 0.0362; in test [2], -0.312; in test [3], 0.355; in test [4] it was -0.327; in test [5], 0.423; in [6], 0.203. Besides, the composite z-score in test [7] is -0.166; in [9] it was 0.484; in test [10], 2.54; in test [11] it was 0.0599; in [15] it was 2.85; in [17], 0.177. Besides, the composite z-score in test [18] was found to be 0.294; in test [19] it was 0.251; in test [20], 0.0173. In addition, the z-score in [8] was 1.24 (inactive); in test [12], 0.57 (inactive); in [13] it was 0.311 (inactive); in test [14] it was 0.182 (inactive); in test [16], -1.29 (inactive).
For `CC(C)N1CC=CC23O[C@@H]4/C=C\CCCOC(=O)C4[C@H]2C(=O)N(C(C)CO)[C@@H]3C1=O` (stereo not given in full), the composite z-score was -0.396 in test [1]; -0.237 in [2]; -0.201 in test [3]; -0.789 in test [4]; -0.911 in test [5]; 0.383 in test [6]. Further, the composite z-score was 0.522 in test [7]; -0.588 in test [9]; -0.303 in test [10]; 0.336 in test [11]; 1.95 in test [15]; -0.174 in test [17]. Also, the composite z-score in [18] is -1.25; in [19], -0.155; in [20] it was -0.297. Besides, the z-score in test [8] is -0.798 (inactive); in [12], -1 (inactive); in test [13] it was -1.09 (inactive); in [14], -1.08 (inactive); in [16] it was 1.8 (inactive).
Regarding `C[N+](C)(C)CCCC[C@@H]1NC(=O)[C@H]2C[C@@H](C(=O)NCCCCCN)[C@@H](c3ccc(O)cc3)N2C1=O`, the composite z-score was 0.0912 in [1]; 1.95 in test [2]; -0.0593 in test [3]; 0.873 in test [4]; 0.717 in test [5]; 1.79 in test [6]. Also, the composite z-score in test [7] was 1.21; in test [9] it was 1.2; in [10] it was 0.0722; in [11], 1.54; in [15], 3.06; in [17], 0.0829. Further, the composite z-score in [18] was determined as 1.57; in test [19], 1.11; in test [20], 0.152. Also, the z-score is -0.0231 (inactive) in test [8]; -0.407 (inactive) in test [12]; -2.01 (inactive) in test [13]; -1.2 (inactive) in test [14]; -0.162 (inactive) in test [16].
For `CC(C)C[C@@H]1NC(=O)[C@@H]2C[C@H](C(=O)NCCCCCNC(=O)CS)[C@H](c3ccc(O)cc3)N2C1=O`, the composite z-score was 0.0099 in test [1]; 1.8 in test [2]; -0.0986 in test [3]; -0.435 in test [4]; 0.0232 in test [5]; 1.75 in test [6]. Also, the composite z-score was 1.17 in test [7]; -0.265 in test [9]; -0.0994 in test [10]; 1.16 in test [11]; 2.21 in test [15]; -0.0437 in test [17]. For the same molecule, the composite z-score in [18] was 0.73; in [19], 0.313; in test [20], -0.0493. Further, the z-score in [8] is 2.98 (inactive); in [12], -2.18 (inactive); in test [13] it was 0.0046 (inactive); in [14], -1.65 (inactive); in [16], 1.52 (inactive).
In the case of `COCCOC(=O)N1C(=O)[C@@]2(c3cc(C#CC4(O)CCCCCC4)ccc31)[C@H](C(N)=O)[C@H]1C(=O)O[C@H](c3ccccc3)[C@H](c3ccccc3)N1[C@@H]2c1ccc(OCCO)cc1`, the composite z-score in test [1] is -0.243; in test [2] it was 1.08; in test [3] it was 0.0664; in [4], 0.69; in test [5], 1.42; in test [6], 0.775. Also, the composite z-score is 1.22 in [7]; 0.388 in test [9]; 0.189 in test [10]; 1.54 in test [11]; 2.51 in test [15]; 0.0723 in [17]. For the same molecule, the composite z-score is 1.2 in test [18], 1.09 in [19] and 0.104 in test [20]. Also, the z-score in test [8] is 1.1 (inactive); in [12], 1.73 (inactive); in test [13] it was -0.0624 (inactive); in [14], 5.03 (inactive); in test [16], 0.662 (inactive).
